Measured values: PubChem BioAssay AID1159580 (chemical genetic matrix, 2015)
Where “and” joins values, the source holds several entries; their conditions need not be identical. Equal values may be shown once. The whole screen tested about 5,500 compounds, of which about 2,000 (36%) were called active. Inconclusive results (about 18%) are left out. Some of the results follow. Values without a mark were called inactive. Cut-off read from the data, not from the text of the source: active = normalized growth mostly below about 0.91 (no sharp cut-off); inconclusive = no clear call, values can overlap the other calls; inactive = mostly above about 0.92.

Assay: chemical genetic growth profiling, strain panel (AID 1159580);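 note: tested at 20 µM; growth read once vehicle control cultures reached saturation at 30 °C; 1 = growth at the plate median or of vehicle wells; lower values mean less growth of the strain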
Conditions: S. cerevisiae deletion strains, growth OD

## CC12CCCC(O)(C1)C1CC(C)(C)C1CC2 (configuration not stated)
Locus YAL013W, strain DEP1, stronger effect = lower value
  normalized growth: 1.02
Locus YAL021C, strain ccr4, stronger effect = lower value
  normalized growth: 1
Locus YAL026C, strain drs2, stronger effect = lower value
  normalized growth: 1
Locus YAL030W, strain snc1, stronger effect = lower value
  normalized growth: 0.985
Locus YBL061C, strain skt5, stronger effect = lower value
  normalized growth: 0.993
Locus YBR009C, strain hhf1, stronger effect = lower value
  normalized growth: 0.947
Locus YBR021W, strain FUR4, stronger effect = lower value
  normalized growth: 1
Locus YBR023C, strain chs3, stronger effect = lower value
  normalized growth: 0.951
Locus YBR171W, strain sec66, stronger effect = lower value
  normalized growth: 0.987
Locus YBR229C, strain ROT2, stronger effect = lower value
  normalized growth: 1
Locus YBR231C, strain swc5, stronger effect = lower value
  normalized growth: 0.977
Locus YBR279W, strain paf1, stronger effect = lower value
  normalized growth: 0.959
Locus YCL011C, strain gbp2, stronger effect = lower value
  normalized growth: 0.965
Locus YCL016C, strain dcc1, stronger effect = lower value
  normalized growth: 0.971
Locus YCL029C, strain bik1, stronger effect = lower value
  normalized growth: 1
Locus YCL061C, strain MRC1, stronger effect = lower value
  normalized growth: 0.962
Locus YCL069W, strain vba3, stronger effect = lower value
  normalized growth: 0.998
Locus YCR088W, strain abp1, stronger effect = lower value
  normalized growth: 0.993
Locus YDL005C, strain med2, stronger effect = lower value
  normalized growth: 1
Locus YDL035C, strain GPR1, stronger effect = lower value
  normalized growth: 1
Locus YDL040C, strain nat1, stronger effect = lower value
  normalized growth: 0.997
Locus YDL074C, strain BRE1, stronger effect = lower value
  normalized growth: 1.03
Locus YDL101C, strain DUN1, stronger effect = lower value
  normalized growth: 1.03
Locus YDL134C, strain PPH21, stronger effect = lower value
  normalized growth: 1.03
Locus YDL185W, strain tfp1, stronger effect = lower value
  normalized growth: 1.02
Locus YDL192W, strain arf1, stronger effect = lower value
  normalized growth: 0.984
Locus YDR001C, strain nth1, stronger effect = lower value
  normalized growth: 1
Locus YDR069C, strain doa4, stronger effect = lower value
  normalized growth: 0.951
Locus YDR101C, strain arx1, stronger effect = lower value
  normalized growth: 0.985
Locus YDR137W, strain rgp1, stronger effect = lower value
  normalized growth: 0.8 (active)
Locus YDR159W, strain sac3, stronger effect = lower value
  normalized growth: 0.841 (active)
Locus YDR162C, strain NBP2, stronger effect = lower value
  normalized growth: 0.997
Locus YDR195W, strain ref2
  normalized growth: 0.949
Locus YDR297W, strain sur2, stronger effect = lower value
  normalized growth: 0.927
Locus YDR318W, strain mcm21, stronger effect = lower value
  normalized growth: 1.02
Locus YDR334W, strain swr1, stronger effect = lower value
  normalized growth: 1.04
Locus YDR335W, strain msn5, stronger effect = lower value
  normalized growth: 1
Locus YDR388W, stronger effect = lower value
  normalized growth: 1.01
Locus YDR392W, strain spt3, stronger effect = lower value
  normalized growth: 0.37 (active)
Locus YDR502C, strain sam2, stronger effect = lower value
  normalized growth: 1.05
Locus YEL003W, strain gim4, stronger effect = lower value
  normalized growth: 0.942
Locus YEL037C, strain rad23, stronger effect = lower value
  normalized growth: 1
Locus YEL061C, strain CIN8 (second series), stronger effect = lower value
  normalized growth: 1
Locus YEL061C, strain CIN8, stronger effect = lower value
  normalized growth: 1
Locus YER015W, strain faa2, stronger effect = lower value
  normalized growth: 1.01
Locus YER016W, strain bim1, stronger effect = lower value
  normalized growth: 0.995
Locus YER110C, stronger effect = lower value
  normalized growth: 1.02
Locus YER111C, strain swi4, stronger effect = lower value
  normalized growth: 1
Locus YER155C, strain BEM2 (second series), stronger effect = lower value
  normalized growth: 0.795 (active)
Locus YER155C, strain BEM2, stronger effect = lower value
  normalized growth: 0.994
Locus YER167W, strain BCK2, stronger effect = lower value
  normalized growth: 0.992
Locus YFR010W, strain ubp6, stronger effect = lower value
  normalized growth: 0.979
Locus YGL078C, strain dbp3, stronger effect = lower value
  normalized growth: 1.05
Locus YGL086W, strain mad1, stronger effect = lower value
  normalized growth: 1.02
Locus YGL167C, strain pmr1, stronger effect = lower value
  normalized growth: 0.999
Locus YGL173C, strain kem1, stronger effect = lower value
  normalized growth: 0.977
Locus YGL227W, strain vid30, stronger effect = lower value
  normalized growth: 0.998
Locus YGL240W, strain doc1, stronger effect = lower value
  normalized growth: 0.915
Locus YGL248W, strain PDE1, stronger effect = lower value
  normalized growth: 1.03
Locus YGL253W, strain hxk2, stronger effect = lower value
  normalized growth: 0.991
Locus YGR135W, strain pre9, stronger effect = lower value
  normalized growth: 1.08
Locus YGR252W, strain gcn5, stronger effect = lower value
  normalized growth: 1.09
Locus YHR013C, strain ard1, stronger effect = lower value
  normalized growth: 1.01
Locus YHR027C, strain rpn1, stronger effect = lower value
  normalized growth: 1
Locus YHR030C, strain SLT2, stronger effect = lower value
  normalized growth: 0.945
Locus YHR079C, strain IRE1 (second series), stronger effect = lower value
  normalized growth: 1.01
Locus YHR079C, strain IRE1, stronger effect = lower value
  normalized growth: 0.971
Locus YHR094C, strain hxt1, stronger effect = lower value
  normalized growth: 1.01
Locus YHR129C, strain ARP1, stronger effect = lower value
  normalized growth: 1.01
Locus YHR142W, strain chs7, stronger effect = lower value
  normalized growth: 0.923
Locus YHR200W, strain rpn10, stronger effect = lower value
  normalized growth: 1.04
Locus YIL066C, strain RNR3, stronger effect = lower value
  normalized growth: 1.01
Locus YIL073C, strain SPO22, stronger effect = lower value
  normalized growth: 1.03
Locus YIL125W, strain kgd1, stronger effect = lower value
  normalized growth: 1.01
Locus YIR030C, strain dcg1, stronger effect = lower value
  normalized growth: 1.01
Locus YJL092W, strain hpr5, stronger effect = lower value
  normalized growth: 0.992
Locus YJL095W, strain BCK1 (second series), stronger effect = lower value
  normalized growth: 0.934
Locus YJL095W, strain BCK1, stronger effect = lower value
  normalized growth: 1.03 and 0.976
Locus YJL115W, strain asf1, stronger effect = lower value
  normalized growth: 1.01
Locus YJL129C, strain trk1, stronger effect = lower value
  normalized growth: 0.956
Locus YJL134W, strain LCB3, stronger effect = lower value
  normalized growth: 0.995
Locus YJL154C, strain vps35, stronger effect = lower value
  normalized growth: 1.01
Locus YJL164C, strain tpk1, stronger effect = lower value
  normalized growth: 0.946
Locus YJL166W, strain qcr8, stronger effect = lower value
  normalized growth: 0.945
Locus YJL168C, strain set2, stronger effect = lower value
  normalized growth: 1.03
Locus YJL187C, strain SWE1 (second series), stronger effect = lower value
  normalized growth: 1.04
Locus YJL187C, strain SWE1, stronger effect = lower value
  normalized growth: 0.937
